# Measured values from ChEMBL document CHEMBL2218924, “A broad activity screen in support of a chemogenomic map for kinase signalling research and drug discovery” (Biochem J, 2013).
# Target: G protein-coupled receptor kinase 5 (Homo sapiens) (UniProt P34947)
# Conditions: at 1 µM
# Sequence of G protein-coupled receptor kinase 5 (Homo sapiens) (P34947 whole entry, looked up): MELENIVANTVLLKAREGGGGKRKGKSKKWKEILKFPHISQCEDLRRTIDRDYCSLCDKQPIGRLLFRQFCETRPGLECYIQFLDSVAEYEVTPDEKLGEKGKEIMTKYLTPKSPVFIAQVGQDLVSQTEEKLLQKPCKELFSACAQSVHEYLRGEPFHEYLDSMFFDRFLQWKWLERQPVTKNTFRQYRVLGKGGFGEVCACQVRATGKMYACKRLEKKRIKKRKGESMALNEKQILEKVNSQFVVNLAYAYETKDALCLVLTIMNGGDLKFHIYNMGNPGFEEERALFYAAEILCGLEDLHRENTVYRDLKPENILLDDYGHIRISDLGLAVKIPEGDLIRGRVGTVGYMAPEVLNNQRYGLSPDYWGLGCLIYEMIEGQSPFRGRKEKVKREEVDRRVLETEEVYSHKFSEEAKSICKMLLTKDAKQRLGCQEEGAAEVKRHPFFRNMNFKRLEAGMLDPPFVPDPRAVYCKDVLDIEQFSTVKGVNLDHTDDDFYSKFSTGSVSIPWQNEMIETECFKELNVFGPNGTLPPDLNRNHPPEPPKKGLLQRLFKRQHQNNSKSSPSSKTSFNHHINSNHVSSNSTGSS
row,SMILES,residual activity [%]
1,O=C1NC(=O)c2cc(Nc3ccc(F)cc3)c(Nc3ccc(F)cc3)cc21,104
2,Oc1n[nH]c2nnc(-c3c(-c4ccccc4)nn4ccccc34)cc12,87
3,COc1cc2ncnc(Nc3ccc(Oc4ccccc4)cc3)c2cc1OC,90
4,CCC(=O)Nc1ccc2ncnc(Nc3cccc(Br)c3)c2c1,114
5,CC(C)[C@H](CO)Nc1nc(Nc2cc(N)cc(Cl)c2)c2ncn(C(C)C)c2n1,89
6,O=c1cc(-c2cccc3c2Sc2ccccc2S3)oc(N2CCOCC2)c1,99
7,Ic1cccc(CSc2nnc(-c3ccncc3)o2)c1,89
8,CO[C@H]1C[C@@H]2CC[C@@H](C)[C@@](O)(O2)C(=O)C(=O)N2CCCC[C@H]2C(=O)O[C@H]([C@H](C)C[C@@H]2CC[C@@H](O)[C@H](OC)C2)CC(=O)[C@H](C)/C=C(\C)[C@@H](O)[C@@H](OC)C(=O)[C@H](C)C[C@H](C)/C=C/C=C/C=C/1C,95
9,Nc1n[nH]c2nnc(-c3c(-c4ccccc4)nn4ccccc34)cc12,93
10,O=C(Nc1cccc(Nc2nccc(Nc3cccc(C(F)(F)F)c3)n2)c1)C1CC1,94
11,NC(=O)c1ccc2[nH]c(-c3ccc(Oc4ccc(Cl)cc4)cc3)nc2c1,93
12,CCN(CC)CCNC(=O)c1c(C)[nH]c(/C=C2\C(=O)Nc3ccc(Cl)cc32)c1C,68
13,O=C1NC(=O)/C(=C/c2ccc3c(c2)OC(F)(F)O3)S1,92
14,Nc1cccc(-c2cc3c(Oc4cccc(O)c4)ncnc3[nH]2)c1,92
15,Cc1cncc2cccc(S(=O)(=O)N3CCCN(C(=O)CN)C[C@H]3C)c12,98
16,CC(=O)O/N=C1\C(=C2\C(=O)Nc3cc(Br)ccc32)Nc2ccccc21,98

row,SMILES,residual activity [%]
1,Cc1ccc(NC2=CC(=O)c3sc(C)nc3C2=O)cc1,93
2,O=c1c(-c2ccc(F)cc2)c(-c2ccncc2)[nH]n1-c1ccc(Cl)cc1,101
3,CC(C)c1nn(-c2c(Cl)cccc2Cl)c2nc(Cc3ccc(OCCO)cc3)[nH]c(=O)c12,101
4,CNc1cc2c(Nc3cccc(Br)c3)ncnc2cn1,109
5,O=C1Nc2ccc(Br)cc2/C1=C\c1cc2c([nH]1)CCCC2,104
6,O=C(CCCc1ccc(-c2ccccc2F)cc1)Nc1ccc(O)cc1,101
7,COc1cc2ncnc(Nc3ccc(NC(=O)c4ccccc4)cc3)c2cc1OC,105
8,Nc1n[nH]c2nc3ccccc3nc12,98
9,CCN(CC)CCCCN1c2ccccc2Oc2ccc(Cl)cc21,107
10,c1ccc(-c2n[nH]cc2-c2ccnc3ccccc23)nc1,103
11,O=C1c2ccccc2-[n+]2ccc3c([nH]c4ccccc43)c21,91
12,O=c1cc(N2CCOCC2)oc2c1ccc1ccccc12,103
13,N#C/C(=C(\N)Sc1ccc(N)cc1)c1ccccc1C(F)(F)F,97
14,COc1ccc(CNc2nc(N(CCO)CCO)nc3c2ncn3C(C)C)cc1,89
15,O=C1NC(=O)/C(=C\c2ccc3nccnc3c2)S1,103
16,O=C1NC(=O)c2c1c1c3ccccc3[nH]c1c1[nH]c3cc(Br)ccc3c21,102

# Target: G protein-coupled receptor kinase 6 (Homo sapiens) (UniProt P43250)
# Sequence (P43250 whole entry, looked up): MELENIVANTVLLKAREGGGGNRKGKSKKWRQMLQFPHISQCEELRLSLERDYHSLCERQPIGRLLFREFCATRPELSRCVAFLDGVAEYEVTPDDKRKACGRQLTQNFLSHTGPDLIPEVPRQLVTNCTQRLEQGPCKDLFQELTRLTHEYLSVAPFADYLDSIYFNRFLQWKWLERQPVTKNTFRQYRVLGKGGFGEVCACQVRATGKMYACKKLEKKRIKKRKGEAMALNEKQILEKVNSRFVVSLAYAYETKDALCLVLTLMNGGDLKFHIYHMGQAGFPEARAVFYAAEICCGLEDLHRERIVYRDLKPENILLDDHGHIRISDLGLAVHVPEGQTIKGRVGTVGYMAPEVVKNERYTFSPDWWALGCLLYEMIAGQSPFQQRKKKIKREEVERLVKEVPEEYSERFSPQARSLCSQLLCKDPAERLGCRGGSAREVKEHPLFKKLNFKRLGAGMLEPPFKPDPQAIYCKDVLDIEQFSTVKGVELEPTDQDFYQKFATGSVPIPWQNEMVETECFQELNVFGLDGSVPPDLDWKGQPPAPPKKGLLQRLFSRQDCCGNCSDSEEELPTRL
# Conditions: at 1 µM
row,SMILES,residual activity [%]
1,O=C1NC(=O)c2cc(Nc3ccc(F)cc3)c(Nc3ccc(F)cc3)cc21,85
2,Oc1n[nH]c2nnc(-c3c(-c4ccccc4)nn4ccccc34)cc12,83
3,COc1cc2ncnc(Nc3ccc(Oc4ccccc4)cc3)c2cc1OC,93
4,CCC(=O)Nc1ccc2ncnc(Nc3cccc(Br)c3)c2c1,97
5,CC(C)[C@H](CO)Nc1nc(Nc2cc(N)cc(Cl)c2)c2ncn(C(C)C)c2n1,90
6,O=c1cc(-c2cccc3c2Sc2ccccc2S3)oc(N2CCOCC2)c1,100
7,Ic1cccc(CSc2nnc(-c3ccncc3)o2)c1,89
8,CO[C@H]1C[C@@H]2CC[C@@H](C)[C@@](O)(O2)C(=O)C(=O)N2CCCC[C@H]2C(=O)O[C@H]([C@H](C)C[C@@H]2CC[C@@H](O)[C@H](OC)C2)CC(=O)[C@H](C)/C=C(\C)[C@@H](O)[C@@H](OC)C(=O)[C@H](C)C[C@H](C)/C=C/C=C/C=C/1C,89
9,Nc1n[nH]c2nnc(-c3c(-c4ccccc4)nn4ccccc34)cc12,87
10,O=C(Nc1cccc(Nc2nccc(Nc3cccc(C(F)(F)F)c3)n2)c1)C1CC1,99
11,NC(=O)c1ccc2[nH]c(-c3ccc(Oc4ccc(Cl)cc4)cc3)nc2c1,93
12,CCN(CC)CCNC(=O)c1c(C)[nH]c(/C=C2\C(=O)Nc3ccc(Cl)cc32)c1C,68
13,O=C1NC(=O)/C(=C/c2ccc3c(c2)OC(F)(F)O3)S1,93
14,Nc1cccc(-c2cc3c(Oc4cccc(O)c4)ncnc3[nH]2)c1,93
15,Cc1cncc2cccc(S(=O)(=O)N3CCCN(C(=O)CN)C[C@H]3C)c12,84
16,CC(=O)O/N=C1\C(=C2\C(=O)Nc3cc(Br)ccc32)Nc2ccccc21,86

row,SMILES,residual activity [%]
1,Cc1ccc(NC2=CC(=O)c3sc(C)nc3C2=O)cc1,96
2,O=c1c(-c2ccc(F)cc2)c(-c2ccncc2)[nH]n1-c1ccc(Cl)cc1,99
3,CC(C)c1nn(-c2c(Cl)cccc2Cl)c2nc(Cc3ccc(OCCO)cc3)[nH]c(=O)c12,96
4,CNc1cc2c(Nc3cccc(Br)c3)ncnc2cn1,95
5,O=C1Nc2ccc(Br)cc2/C1=C\c1cc2c([nH]1)CCCC2,102
6,O=C(CCCc1ccc(-c2ccccc2F)cc1)Nc1ccc(O)cc1,101
7,COc1cc2ncnc(Nc3ccc(NC(=O)c4ccccc4)cc3)c2cc1OC,111
8,Nc1n[nH]c2nc3ccccc3nc12,93
9,CCN(CC)CCCCN1c2ccccc2Oc2ccc(Cl)cc21,102
10,c1ccc(-c2n[nH]cc2-c2ccnc3ccccc23)nc1,96
11,O=C1c2ccccc2-[n+]2ccc3c([nH]c4ccccc43)c21,88
12,O=c1cc(N2CCOCC2)oc2c1ccc1ccccc12,96
13,N#C/C(=C(\N)Sc1ccc(N)cc1)c1ccccc1C(F)(F)F,86
14,COc1ccc(CNc2nc(N(CCO)CCO)nc3c2ncn3C(C)C)cc1,95
15,O=C1NC(=O)/C(=C\c2ccc3nccnc3c2)S1,90
16,O=C1NC(=O)c2c1c1c3ccccc3[nH]c1c1[nH]c3cc(Br)ccc3c21,102
